From PubChem BioAssay
The list is not random: actives were taken first. Their share in the collection is about 12%.
L3MBTL1 block = qHTS Assay for the Inhibitors of L3MBTL1; Lethal(3)malignant brain tumor-like protein 1 (Homo sapiens), Q9Y468; AlphaScreen L3MBTL1–H3K9me1 peptide binding; Potency, µM (doses to about 57.1 µM), for the others: at the highest dose activity, negative = inhibition, usual class: inhibitors; 230,000 compounds, 0.66% hits; AID 485360, 2010; note: % is set by controls: 0 for no effect and ±100 for the full control effect; nearly all actives have a fitted effect of over 60% in size
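Displacement of a biotinylated histone H3(1-15) peptide monomethylated at Lys9 (75 nM) from L3MBTL1 (50 nM) was measured by AlphaScreen after a 30 min room-temperature compound incubation; cefsulodin titration served as intraplate control.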
Sfp PPTase inh = qHTS Assay for Inhibitors of Bacillus subtilis Sfp phosphopantetheinyl transferase (PPTase). Biochemical Sfp PPTase activity, qHTS. Potency, µM, without a hit: largest response in the series, negative = inhibition, most hits filed as inhibitors. 4'-phosphopantetheinyl transferase ffp (Bacillus subtilis), Q9F4F7. 310,000 compounds, 3.5% hits. AID 1490, 2009;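 note: the enzyme is Sfp with the accession as filed and its product quenches rhodamine fluorescence; 0% = enzyme reaction without inhibitor and -100% = no enzyme wells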
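Fluorescence-quenching assay with 15 nM Sfp, 5 uM rhodamine-CoA and 12.5 uM BHQ-2-labelled ybbR peptide in pH 7.6 Hepes/MgCl2 buffer. Enzyme was pre-incubated with compound for 15 min at room temperature. Rate was taken from the 30-min fluorescence change (525/598 nm).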
G9a block = qHTS Assay for Inhibitors of Histone Lysine Methyltransferase G9a. G9a H3K9 monomethylation, AlphaScreen, 2 h. Histone-lysine N-methyltransferase EHMT2 (Homo sapiens), Q96KQ7. 350,000 compounds, 8.8% hits. AID 504332, 2011. Potency, µM (top dose mostly 102 µM), inactives show at the top dose activity, negative = inhibition, hits mostly inhibitors; note: % is set by controls: 0 for no effect and ±100 for the full control effect; nearly all actives have a fitted effect of over 75% in size
Target sequence (Q96KQ7 913-1193 limits assumed): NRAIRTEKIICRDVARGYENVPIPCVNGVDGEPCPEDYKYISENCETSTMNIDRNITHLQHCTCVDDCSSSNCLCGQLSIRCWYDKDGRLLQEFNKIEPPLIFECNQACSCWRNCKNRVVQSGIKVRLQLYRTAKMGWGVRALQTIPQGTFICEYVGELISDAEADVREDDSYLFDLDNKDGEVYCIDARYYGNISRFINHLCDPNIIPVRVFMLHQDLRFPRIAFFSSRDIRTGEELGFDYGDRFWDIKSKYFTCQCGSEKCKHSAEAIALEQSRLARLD
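Quantitative HTS format: methyltransferase activity on a biotin-tagged H3K9 peptide is measured by AlphaScreen, using a rabbit anti-monomethyl-H3K9 antibody with streptavidin donor and anti-IgG acceptor beads. Final levels are 20 nM enzyme, 500 nM peptide, 20 uM SAM; 2 h RT.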
JMJD2A Tudor = qHTS Assay for Inhibitors of JMJD2A-Tudor Domain; Lysine-specific demethylase 4A (Homo sapiens), O75164; AlphaScreen JMJD2A-Tudor / H3K4me3 peptide binding; Potency, µM (highest dose often 114 µM), for the others: top-dose activity change, negative = inhibition, hits mostly inhibitors; 390,000 compounds, 4.4% hits; AID 504339, 2011; note: % is set by controls: 0 for no effect and ±100 for the full control effect; nearly all actives have a fitted effect of over 50% in size
BAZ2B block = qHTS Assay for Inhibitors of BAZ2B | Bromodomain adjacent to zinc finger domain protein 2B (Homo sapiens), Q9UIF8 | AlphaScreen BAZ2B-H3K14Ac peptide displacement | Potency, µM (titrated, usually from 114 µM), inactives show at the highest dose activity change, negative = inhibition, usual class: inhibitors | 360,000 compounds, 4.4% hits | AID 504333, 2011; note: % is set by controls: 0 for no effect and ±100 for the full control effect; nearly all actives have a fitted effect of over 60% in size
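Protein-peptide AlphaScreen: BAZ2B 50 nM, b-H3K14Ac 50 nM, 1x PBS pH 7.4 + 0.01% Tween-20. Preincubation 30 min RT; cpd 30 min RT (top 110 uM); beads 20 min RT, light-protected.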
HP1b binding inh = HTS for Inhibitors of HP1-beta Chromodomain Interactions with Methylated Histone Tails. AlphaScreen HP1-beta / biotin-H3K9me3 peptide binding. Potency, µM (top dose mostly 114 µM), for inactives: at the highest dose activity change, negative = inhibition, hits mostly inhibitors. 390,000 compounds, 0.56% hits. AID 540317, 2011; note: nearly all actives have a fitted effect of over 70% in size
Target sequence (P83916 whole entry, looked up): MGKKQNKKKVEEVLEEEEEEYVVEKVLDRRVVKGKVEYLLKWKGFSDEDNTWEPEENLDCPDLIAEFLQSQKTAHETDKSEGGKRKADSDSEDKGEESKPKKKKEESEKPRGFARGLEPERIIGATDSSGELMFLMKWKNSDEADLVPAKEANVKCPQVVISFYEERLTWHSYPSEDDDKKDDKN
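Compound inhibition of the preformed complex between 50 nM HP1-beta and 50 nM biotinylated H3K9me3 peptide was read by AlphaScreen. Buffer was PBS pH 7.4 with 0.01% Tween-20. Incubations ran 30 min at room temperature, with 10 ug/mL donor/acceptor beads.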
* marks the source's active call; other numbers are inactive results; u = inconclusive; x = not tested or not shown; [ ] = another dose, or the depositor's remark. Calls come from the whole dose curve; as a rule, active = well fitted curve in the direction sought with a large enough effect; inconclusive = small, poorly fitted or top-dose-only effect, or another doubt; inactive = no such curve, though single readings can be large; an effect the other way counts as inactive or inconclusive. Potency is the fitted concentration of half-maximal effect.

SMILES | L3MBTL1 block | Sfp PPTase inh | G9a block | JMJD2A Tudor | BAZ2B block | HP1b binding inh
O=S1(=O)NCC23CCC(CC21)O3 (stereo unspecified) | x | 10% | x | -5% | x | 14%
Cc1ccccc1-n1nc(C)c2c(C(=O)NN)cc(-c3ccncc3)nc21 | x | 7% | -6% | -17% | -6% | 20%
COc1ccc(OCCn2nnc3sc4c(c3c2=O)CCC(C(C)(C)C)C4)cc1 (stereo unspecified) | x | x | 39%[59 µM] | -21% | 4% | 72%
CN(C(=O)Cn1c(Cl)nc2c1c(=O)n(C)c(=O)n2C)C1CCS(=O)(=O)C1 (stereo unspecified) | 7% | x | 56µM* | -20% | -5% | 0%
Cc1cc(C)nc(SCCC(=O)N2CCOCC2)n1 | 6% | -10% | u | -3% | -2% | 55%
Cc1ccc(NC(=S)/C(=C(\[O-])c2ccc(F)cc2)[n+]2ccccc2)cc1 | -14% | 45µM* | 13µM* | u | u | u
Cc1cccc(N2CCN(CC(=O)NCC3CCCCC3)CC2)c1C | -4% | -24% | 28µM* | 5µM* | 50µM* | u
Cc1ccc(Nc2nc(C#N)nc(NC3CCCC3)n2)cc1 | x | x | x | -16% | x | x
Cc1ccc(C(=O)c2oc3ccc(Cl)cc3c2NC(=O)CN2CCN(C)CC2)cc1 | x | -28% | 79µM* | u | 25µM* | -9%[57 µM]
C[C@H](NC(=O)[C@@H]1Cc2ccccc2CN1)C(=O)NC[C@H]1CC[C@H](C(=O)O)CC1 | x | -3% | 15% | -18% | -13% | 33%
CCCC(=O)N(c1ccc2oc(C)c(C(C)=O)c2c1)S(=O)(=O)c1ccc(C)c([N+](=O)[O-])c1 | 0% | -8% | -7%[59 µM] | -13% | 5% | 34%
Cc1ccc(N/N=C/c2ccncc2)cc1 | x | 14% | 28µM* | u | u | 7%
CCC(Cc1ccccc1)NC(=O)c1csc2c1CCCCC2 (stereo unspecified) | x | x | 20%[59 µM] | 6% | -25% | 75%
COc1ccc(S(=O)(=O)N2CCC(C(=O)NCCC(=O)Nc3cccc(Cl)c3)CC2)cc1 | x | 13% | -6% | 16µM* | -22% | 23%
Cc1c(C(=O)O)c(O)cc2c1C(=O)c1c(O)c([C@@H]3O[C@H](CO)[C@@H](O)[C@H](O)[C@H]3O)c(O)c(O)c1C2=O | 10µM* | x | x | 25µM* | x | u
CCCc1[nH]n(-c2ccc([N+](=O)[O-])cc2)c(=O)c1C=NCCCn1ccnc1 | 0% | -27% | 16%[12.7 µM] | -26% | 50µM* | -12%
c1csc(-c2nn3c(-c4ccncc4)nnc3s2)c1 | 1% | 23% | 12% | x | 0% | x
C#CCOCCOCCOCCNc1nc(N2CCN(C(=O)CCCCCCCCCCNC(=O)[C@H](CCCCN)n3cc(C)nn3)CC2)nc(N2CCN(C(=O)CCCCCCCCCCNC(=O)[C@@H]([C@H](C)O)n3cc(C)nn3)CC2)n1 | -1% | x | -4%[2.33 µM] | 56µM* | -37% | -22%
Oc1c(C(c2ccc(Cl)cc2Cl)N2CCOCC2)sc2nc(-c3ccco3)nn12 (stereo unspecified) | x | x | -30%[59 µM] | -19% | u | 10%
O=S(=O)(NCC(c1cccnc1)N1CCN(c2ccccc2)CC1)c1cccs1 (stereo unspecified) | x | -8% | u | -26% | u | 0%
Cc1ccc(NCCN(C)C)c2c(=O)c3cc(O)ccc3sc12 | x | x | x | 40µM* | x | u
CC(C)OCC(O)CN1CCNCC1 (stereo unspecified) | 2% | 7% | u | 79µM* | -4% | 19%
CCc1ccc(NC2=NCC(c3ccccc3)S2)cc1 (stereo unspecified) | 4% | -18% | 6% | 22% | -5% | 114%
COC(=O)c1ccccc1NC(=O)CCCS(=O)(=O)c1nc(-c2ccccc2OC)cc(C(F)(F)F)n1 | x | x | u | -1% | 4% | 55%
CCn1c(CN2CCCCC2)nc2cc(NC(=O)COc3ccc(C(C)(C)C)cc3)ccc21 | x | x | 2%[59 µM] | -6% | -30% | 64%
SMILES | L3MBTL1 block | Sfp PPTase inh | G9a block | JMJD2A Tudor | BAZ2B block | HP1b binding inh
O=S(=O)(/C(=C/c1ccc(C(F)(F)F)cc1)c1nc2ccccc2[nH]1)c1ccccc1 | -12% | -19% | 6%[59 µM] | 79µM* | -30% | -12%
CCn1c(C)c(C)c2cc(C(=O)Nc3cccc(Cl)c3)ccc21 | -13% | 21% | 79µM* | -31%[57.1 µM] | -11%[57.1 µM] | -8%
Cc1ccc2nc3sc(C(=O)N4CCCc5ccccc54)c(N)c3cc2c1 | 1% | 22% | 3.2µM* | -35% | 4% | 17%
COc1ccc(CC(=O)NCC(=O)N/N=C/c2ccco2)cc1 | -16% | 15% | 0%[59 µM] | -1% | -4% | 42%
CC[C@H](C)[C@H](NC(=O)[C@H](Cc1ccc(O)cc1)NC(=O)[C@@H](NC(=O)[C@@H](N)CCCN=C(N)N)C(C)C)C(=O)N[C@@H](Cc1cnc[nH]1)C(=O)N1CCC[C@H]1C(=O)N[C@@H](Cc1ccccc1)C(=O)O | x | 1% | x | x | x | x
N#Cc1c(NC(=O)c2ccc(Cn3cc(Br)cn3)o2)sc2c1CCCCC2 | 1% | u | 13% | -31% | 11%[57.1 µM] | 23%
O=C(NNc1cccc([N+](=O)[O-])c1)/C(=C\c1cccnc1)NC(=O)c1ccccc1 | -8% | -19% | 50µM* | -8% | -24% | 24%
O=C(O)c1cc([N+](=O)[O-])ccc1NCc1ccccc1Cl | x | 4% | u | -31% | -8% | -22%
Cc1nn(-c2ccccc2)c(Cl)c1C(=O)OCC(=O)NCCc1ccc(S(N)(=O)=O)cc1 | 12% | x | 50µM* | -17% | -24% | 21%
